Results from PubChem BioAssay AID1159580 (chemical genetic matrix, 2015).
Several values for one entry are separate records, joined by “and”; a condition that tells them apart may be missing. Equal entries are not always repeated. Hit rate of the full screen: of about 5,500 compounds, about 2,000 (36%) were called active. About 18% were inconclusive and are not listed. No stated cut-off is given here; in the data, active means normalized growth mostly below about 0.91 (no sharp cut-off); inconclusive means no clear call, values can overlap the other calls; inactive means mostly above about 0.92. The list shows a part of the results.

Experiment: chemical genetic growth profiling, strain panel (AID 1159580);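 further: tested at 20 µM; growth read once vehicle control cultures reached saturation at 30 °C; 1 = growth at the plate median or of vehicle wells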
Settings: S. cerevisiae deletion strains, growth OD

Measured: normalized growth

O=C(/C=C/C=C/c1ccc2c(c1)OCO2)N1CCCCC1
inactive: locus YAL013W, strain DEP1, stronger effect = lower value 0.962 | locus YAL021C, strain ccr4, stronger effect = lower value 0.965 | locus YAL030W, strain snc1, stronger effect = lower value 0.959 | locus YBL061C, strain skt5, stronger effect = lower value 0.949 | locus YBR021W, strain FUR4, stronger effect = lower value 0.893 | locus YBR023C, strain chs3, stronger effect = lower value 0.92 | locus YBR171W, strain sec66, stronger effect = lower value 0.91 | locus YBR229C, strain ROT2, stronger effect = lower value 0.969 | locus YBR231C, strain swc5, stronger effect = lower value 0.951 | locus YBR279W, strain paf1, stronger effect = lower value 0.952 | locus YCL016C, strain dcc1, stronger effect = lower value 0.915 | locus YCL029C, strain bik1, stronger effect = lower value 0.954 | locus YCL061C, strain MRC1, stronger effect = lower value 0.943 | locus YCR088W, strain abp1, stronger effect = lower value 0.945 | locus YDL005C, strain med2, stronger effect = lower value 0.975 | locus YDL035C, strain GPR1, stronger effect = lower value 0.922 | locus YDL040C, strain nat1, stronger effect = lower value 0.966 | locus YDL074C, strain BRE1, stronger effect = lower value 0.835 | locus YDL101C, strain DUN1, stronger effect = lower value 0.969 | locus YDL134C, strain PPH21, stronger effect = lower value 0.944 | locus YDL185W, strain tfp1, stronger effect = lower value 0.94 | locus YDL192W, strain arf1, stronger effect = lower value 0.939 | locus YDR001C, strain nth1, stronger effect = lower value 0.936 | locus YDR069C, strain doa4, stronger effect = lower value 0.998 | locus YDR101C, strain arx1, stronger effect = lower value 0.931 | locus YDR150W, strain NUM1, stronger effect = lower value 0.986 | locus YDR159W, strain sac3, stronger effect = lower value 0.955 | locus YDR162C, strain NBP2, stronger effect = lower value 0.93 | locus YDR297W, strain sur2, stronger effect = lower value 0.965 | locus YDR334W, strain swr1, stronger effect = lower value 0.968 | locus YDR335W, strain msn5, stronger effect = lower value 0.96 | locus YDR388W, stronger effect = lower value 0.931 | locus YEL003W, strain gim4, stronger effect = lower value 0.94 | locus YEL037C, strain rad23, stronger effect = lower value 0.946 | locus YEL061C, strain CIN8 (second series), stronger effect = lower value 0.969 | locus YEL061C, strain CIN8, stronger effect = lower value 0.971 | locus YER016W, strain bim1, stronger effect = lower value 0.948 | locus YER110C, stronger effect = lower value 0.951 | locus YER111C, strain swi4, stronger effect = lower value 0.986 | locus YER155C, strain BEM2, stronger effect = lower value 0.963 | locus YER167W, strain BCK2, stronger effect = lower value 0.907 | locus YFR010W, strain ubp6, stronger effect = lower value 0.974 | locus YGL078C, strain dbp3, stronger effect = lower value 0.957 | locus YGL167C, strain pmr1, stronger effect = lower value 0.945 | locus YGL173C, strain kem1, stronger effect = lower value 0.926 | locus YGL227W, strain vid30, stronger effect = lower value 0.948 | locus YGL240W, strain doc1, stronger effect = lower value 0.919 | locus YGL248W, strain PDE1, stronger effect = lower value 0.938 | locus YGR078C, strain PAC10, stronger effect = lower value 0.871 | locus YHR013C, strain ard1, stronger effect = lower value 0.951 | locus YHR027C, strain rpn1, stronger effect = lower value 0.959 | locus YHR030C, strain SLT2, stronger effect = lower value 0.939 and 0.975 | locus YHR079C, strain IRE1 (second series), stronger effect = lower value 0.937 | locus YHR079C, strain IRE1, stronger effect = lower value 0.977 | locus YHR094C, strain hxt1, stronger effect = lower value 0.954 | locus YHR129C, strain ARP1, stronger effect = lower value 0.973 | locus YHR200W, strain rpn10, stronger effect = lower value 0.925 | locus YIL066C, strain RNR3, stronger effect = lower value 0.94 | locus YIL073C, strain SPO22, stronger effect = lower value 0.864 | locus YIL125W, strain kgd1, stronger effect = lower value 0.96 | locus YIR030C, strain dcg1, stronger effect = lower value 0.941 | locus YJL092W, strain hpr5, stronger effect = lower value 0.947 | locus YJL095W, strain BCK1 (second series), stronger effect = lower value 0.935 | locus YJL115W, strain asf1, stronger effect = lower value 0.984 | locus YJL134W, strain LCB3, stronger effect = lower value 0.978 | locus YJL154C, strain vps35, stronger effect = lower value 0.96 | locus YJL166W, strain qcr8, stronger effect = lower value 0.93 | locus YJL168C, strain set2, stronger effect = lower value 0.945 | locus YJL187C, strain SWE1 (second series), stronger effect = lower value 0.942 | locus YJL187C, strain SWE1, stronger effect = lower value 0.967 | locus YJR043C, strain POL32, stronger effect = lower value 0.862 | locus YJR066W, strain TOR1, stronger effect = lower value 0.955
0.779 (active) and 0.987 (inactive): locus YJL095W, strain BCK1, stronger effect = lower value
active: locus YAL026C, strain drs2, stronger effect = lower value 0.885 | locus YBR009C, strain hhf1, stronger effect = lower value 0.907 | locus YCL011C, strain gbp2, stronger effect = lower value 0.889 | locus YCL069W, strain vba3, stronger effect = lower value 0.904 | locus YDR137W, strain rgp1, stronger effect = lower value 0.687 | locus YDR195W, strain ref2 1.23 [resistant] | locus YDR318W, strain mcm21, stronger effect = lower value 0.895 | locus YDR392W, strain spt3, stronger effect = lower value 0.599 | locus YDR502C, strain sam2, stronger effect = lower value 0.888 | locus YER015W, strain faa2, stronger effect = lower value 0.922 | locus YER155C, strain BEM2 (second series), stronger effect = lower value 0.696 | locus YGL086W, strain mad1, stronger effect = lower value 0.923 | locus YGL253W, strain hxk2, stronger effect = lower value 0.873 | locus YGR135W, strain pre9, stronger effect = lower value 0.886 | locus YGR229C, strain SMI1, stronger effect = lower value 0.732 | locus YGR252W, strain gcn5, stronger effect = lower value 0.732 | locus YHR142W, strain chs7, stronger effect = lower value 0.857 | locus YJL129C, strain trk1, stronger effect = lower value 0.855 | locus YJL164C, strain tpk1, stronger effect = lower value 0.904
